# Of roughly 7,900 targets only a part is listed; those with a hit were picked by preference. About 0.6% of all pairs of compound and target were hits. Unmarked numbers belong to inactive results.
# Compound: Cc1nc(Nc2ncc(C(=O)Nc3c(C)cccc3Cl)s2)cc(N2CCN(CCO)CC2)n1 [dasatinib]
# Test: log2 fold change, soluble protein after heating vs DMSO (PISA); higher = thermal stabilisation; K562 cells, 10 uM, 30 min; active = over 0.2 and 3.5 SD of the protein, either way, in both replicates (recomputed)
# Outline: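 K562 cells at 2×10^6 cells/mL were treated with 10 μM compound for 30 min. Aliquots were heated for 3 min across 48°C-58°C, pooled, and extracted in PBS with 0.5% NP-40 at 4°C; soluble protein was the supernatant after 21,000xg for 90 min. Soluble protein was quantified by TMTpro 16plex LC-MS/MS with channel sums equalised, and reported as log2 fold change in thermal stability against DMSO controls, with values from duplicates.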
# Chain of UniProt O75909 (O75909 whole entry, looked up): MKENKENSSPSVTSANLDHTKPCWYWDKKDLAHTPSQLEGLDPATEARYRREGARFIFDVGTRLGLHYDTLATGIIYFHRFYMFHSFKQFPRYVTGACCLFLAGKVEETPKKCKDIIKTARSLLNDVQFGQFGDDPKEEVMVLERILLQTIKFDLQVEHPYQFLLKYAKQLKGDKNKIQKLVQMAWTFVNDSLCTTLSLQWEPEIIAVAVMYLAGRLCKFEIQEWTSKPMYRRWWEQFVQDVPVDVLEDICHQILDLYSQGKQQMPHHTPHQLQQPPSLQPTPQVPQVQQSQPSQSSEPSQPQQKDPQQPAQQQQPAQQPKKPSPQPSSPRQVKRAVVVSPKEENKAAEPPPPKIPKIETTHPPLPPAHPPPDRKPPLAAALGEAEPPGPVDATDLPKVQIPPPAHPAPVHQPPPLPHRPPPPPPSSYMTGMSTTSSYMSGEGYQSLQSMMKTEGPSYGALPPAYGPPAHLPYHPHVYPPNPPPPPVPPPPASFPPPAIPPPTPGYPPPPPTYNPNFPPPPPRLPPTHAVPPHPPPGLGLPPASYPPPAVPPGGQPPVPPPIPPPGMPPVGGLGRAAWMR
# Chain of UniProt P42575 (P42575 whole entry, looked up): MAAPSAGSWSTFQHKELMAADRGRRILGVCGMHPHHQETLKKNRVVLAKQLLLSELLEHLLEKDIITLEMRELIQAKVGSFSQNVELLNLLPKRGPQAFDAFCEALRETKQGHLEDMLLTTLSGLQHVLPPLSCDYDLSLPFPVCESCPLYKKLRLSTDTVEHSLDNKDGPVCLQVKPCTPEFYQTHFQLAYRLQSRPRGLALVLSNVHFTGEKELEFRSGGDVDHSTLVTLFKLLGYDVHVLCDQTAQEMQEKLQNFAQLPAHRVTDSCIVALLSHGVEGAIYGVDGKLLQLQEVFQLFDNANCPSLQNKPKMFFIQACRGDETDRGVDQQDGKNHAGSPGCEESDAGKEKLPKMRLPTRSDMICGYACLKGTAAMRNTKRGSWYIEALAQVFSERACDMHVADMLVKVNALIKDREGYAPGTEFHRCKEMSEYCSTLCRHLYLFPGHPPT
# Chain of UniProt P48509 (P48509 whole entry, looked up): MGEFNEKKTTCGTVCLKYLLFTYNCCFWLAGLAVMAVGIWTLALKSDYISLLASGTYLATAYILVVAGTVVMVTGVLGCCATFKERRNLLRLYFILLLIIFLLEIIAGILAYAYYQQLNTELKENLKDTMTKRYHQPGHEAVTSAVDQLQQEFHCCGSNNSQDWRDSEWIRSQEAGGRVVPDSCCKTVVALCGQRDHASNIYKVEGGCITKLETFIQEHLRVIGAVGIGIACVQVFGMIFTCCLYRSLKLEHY
# Chain of UniProt Q12996 (Q12996 whole entry, looked up): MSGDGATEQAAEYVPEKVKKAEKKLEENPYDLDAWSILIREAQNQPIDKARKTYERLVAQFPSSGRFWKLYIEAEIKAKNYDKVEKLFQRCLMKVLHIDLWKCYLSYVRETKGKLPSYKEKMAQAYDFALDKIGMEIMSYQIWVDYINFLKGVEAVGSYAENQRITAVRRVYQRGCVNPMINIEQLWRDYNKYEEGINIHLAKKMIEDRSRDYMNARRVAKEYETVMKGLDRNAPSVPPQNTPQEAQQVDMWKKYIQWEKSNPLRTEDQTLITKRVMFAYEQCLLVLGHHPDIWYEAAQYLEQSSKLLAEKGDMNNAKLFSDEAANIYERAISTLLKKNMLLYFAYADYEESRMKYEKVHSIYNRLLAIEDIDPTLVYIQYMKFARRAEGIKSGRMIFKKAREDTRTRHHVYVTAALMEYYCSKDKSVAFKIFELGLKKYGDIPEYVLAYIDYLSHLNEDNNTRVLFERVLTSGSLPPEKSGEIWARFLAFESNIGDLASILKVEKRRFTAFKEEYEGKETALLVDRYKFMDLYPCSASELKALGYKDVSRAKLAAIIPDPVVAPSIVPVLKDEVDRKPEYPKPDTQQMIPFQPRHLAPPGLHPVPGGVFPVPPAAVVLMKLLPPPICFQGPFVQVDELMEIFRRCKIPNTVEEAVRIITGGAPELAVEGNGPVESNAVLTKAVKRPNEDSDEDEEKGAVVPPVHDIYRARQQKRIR
# Chain of UniProt Q9Y646 (Q9Y646 whole entry, looked up): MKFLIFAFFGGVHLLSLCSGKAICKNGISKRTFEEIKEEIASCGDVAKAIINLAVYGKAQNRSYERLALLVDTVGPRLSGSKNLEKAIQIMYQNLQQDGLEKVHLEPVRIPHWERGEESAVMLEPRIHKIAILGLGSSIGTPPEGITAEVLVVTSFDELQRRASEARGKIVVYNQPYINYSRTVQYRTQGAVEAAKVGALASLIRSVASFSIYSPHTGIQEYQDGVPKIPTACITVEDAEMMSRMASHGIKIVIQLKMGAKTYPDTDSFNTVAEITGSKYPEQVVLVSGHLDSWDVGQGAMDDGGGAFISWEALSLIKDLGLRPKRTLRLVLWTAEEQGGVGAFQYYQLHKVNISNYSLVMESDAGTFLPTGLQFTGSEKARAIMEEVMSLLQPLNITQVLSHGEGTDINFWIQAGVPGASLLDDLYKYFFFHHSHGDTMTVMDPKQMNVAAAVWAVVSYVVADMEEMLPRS
# Chain of UniProt P46108 (P46108 whole entry, looked up): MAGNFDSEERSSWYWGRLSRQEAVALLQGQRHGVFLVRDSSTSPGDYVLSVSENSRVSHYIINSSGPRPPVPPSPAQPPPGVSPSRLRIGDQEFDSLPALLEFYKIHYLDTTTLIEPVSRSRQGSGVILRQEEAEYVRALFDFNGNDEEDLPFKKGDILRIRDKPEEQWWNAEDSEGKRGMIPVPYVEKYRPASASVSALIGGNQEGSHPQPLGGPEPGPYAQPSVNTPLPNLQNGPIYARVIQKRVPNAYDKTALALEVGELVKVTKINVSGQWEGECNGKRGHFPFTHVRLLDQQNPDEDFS
# Chain of UniProt Q10570 (Q10570 whole entry, looked up): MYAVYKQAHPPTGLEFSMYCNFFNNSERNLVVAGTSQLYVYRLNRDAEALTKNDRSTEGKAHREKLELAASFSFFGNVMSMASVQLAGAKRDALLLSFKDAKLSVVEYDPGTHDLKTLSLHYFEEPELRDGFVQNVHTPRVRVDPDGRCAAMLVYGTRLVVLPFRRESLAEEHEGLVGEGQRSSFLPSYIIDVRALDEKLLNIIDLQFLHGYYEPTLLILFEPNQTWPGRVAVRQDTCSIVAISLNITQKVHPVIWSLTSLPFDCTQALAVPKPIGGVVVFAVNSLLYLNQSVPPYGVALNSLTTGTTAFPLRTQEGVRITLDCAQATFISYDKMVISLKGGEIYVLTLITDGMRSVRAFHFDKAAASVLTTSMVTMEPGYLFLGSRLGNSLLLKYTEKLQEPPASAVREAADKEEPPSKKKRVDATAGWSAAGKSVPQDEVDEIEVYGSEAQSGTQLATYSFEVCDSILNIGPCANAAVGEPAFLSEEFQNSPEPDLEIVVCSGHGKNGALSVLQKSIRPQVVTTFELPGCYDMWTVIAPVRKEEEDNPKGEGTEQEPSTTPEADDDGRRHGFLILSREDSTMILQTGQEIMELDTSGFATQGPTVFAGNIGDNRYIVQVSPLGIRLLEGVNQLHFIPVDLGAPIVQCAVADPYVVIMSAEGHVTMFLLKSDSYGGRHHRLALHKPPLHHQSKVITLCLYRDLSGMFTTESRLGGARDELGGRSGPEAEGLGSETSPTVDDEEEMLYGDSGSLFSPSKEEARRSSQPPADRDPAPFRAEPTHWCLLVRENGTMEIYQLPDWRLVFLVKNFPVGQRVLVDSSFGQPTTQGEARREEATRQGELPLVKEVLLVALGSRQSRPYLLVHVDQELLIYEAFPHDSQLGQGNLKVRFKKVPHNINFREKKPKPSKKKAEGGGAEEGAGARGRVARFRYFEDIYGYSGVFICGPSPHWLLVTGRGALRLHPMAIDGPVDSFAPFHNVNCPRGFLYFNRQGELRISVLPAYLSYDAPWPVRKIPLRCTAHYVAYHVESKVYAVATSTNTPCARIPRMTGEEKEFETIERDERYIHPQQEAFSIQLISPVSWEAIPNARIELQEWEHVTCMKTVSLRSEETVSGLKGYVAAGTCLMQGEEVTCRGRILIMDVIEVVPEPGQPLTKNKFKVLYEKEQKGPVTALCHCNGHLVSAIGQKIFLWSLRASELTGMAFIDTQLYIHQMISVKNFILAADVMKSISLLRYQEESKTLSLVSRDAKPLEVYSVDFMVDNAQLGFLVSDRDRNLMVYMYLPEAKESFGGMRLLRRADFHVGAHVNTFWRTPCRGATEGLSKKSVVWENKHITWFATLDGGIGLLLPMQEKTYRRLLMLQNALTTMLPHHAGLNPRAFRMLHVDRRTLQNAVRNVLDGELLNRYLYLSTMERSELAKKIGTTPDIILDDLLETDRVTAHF
# Chain of UniProt P86791 (P86791 whole entry, looked up): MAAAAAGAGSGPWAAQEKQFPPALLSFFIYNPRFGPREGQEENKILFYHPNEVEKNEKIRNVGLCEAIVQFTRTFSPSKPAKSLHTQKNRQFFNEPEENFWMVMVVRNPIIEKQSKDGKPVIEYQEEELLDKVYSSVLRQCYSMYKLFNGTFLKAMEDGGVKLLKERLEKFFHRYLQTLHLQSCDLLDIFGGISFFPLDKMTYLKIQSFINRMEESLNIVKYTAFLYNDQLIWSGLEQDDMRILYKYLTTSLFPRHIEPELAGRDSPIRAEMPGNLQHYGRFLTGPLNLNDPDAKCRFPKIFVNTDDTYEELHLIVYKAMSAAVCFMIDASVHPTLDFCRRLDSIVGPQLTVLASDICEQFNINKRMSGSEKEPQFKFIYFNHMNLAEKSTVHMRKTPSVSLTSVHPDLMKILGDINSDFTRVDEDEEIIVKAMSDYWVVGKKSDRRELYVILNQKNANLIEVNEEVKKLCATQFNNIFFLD
# Chain of UniProt P83916 (P83916 whole entry, looked up): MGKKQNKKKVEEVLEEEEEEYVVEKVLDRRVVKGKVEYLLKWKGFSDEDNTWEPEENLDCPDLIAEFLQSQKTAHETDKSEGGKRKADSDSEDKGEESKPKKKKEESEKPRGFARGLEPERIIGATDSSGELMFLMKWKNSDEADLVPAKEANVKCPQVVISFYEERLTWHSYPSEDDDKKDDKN
# Chain of UniProt P14854 (P14854 whole entry, looked up): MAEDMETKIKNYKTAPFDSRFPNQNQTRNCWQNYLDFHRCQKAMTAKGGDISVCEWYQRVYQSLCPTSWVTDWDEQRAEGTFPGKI
row,Target,log2 fold change
1,CD151 (UniProt P48509),0.063
2,CBX1 (UniProt P83916),0.084
3,CHCHD2 (UniProt Q9Y6H1),0.075
4,CCNK isoform 4 (UniProt O75909),-0.013
5,CBR1 (UniProt P16152),-0.02
6,CASP2 (UniProt P42575),-0.165
7,COCH (UniProt O43405),0.179
8,CTBS (UniProt Q01459),-0.006
9,CDKN2AIP (UniProt Q9NXV6),-0.041
10,CBS (UniProt P35520),0.018
11,COMT (UniProt P21964),0.03
12,CCDC9 (UniProt Q9Y3X0),0.072
13,CHD4 isoform 2 (UniProt Q14839),-0.059
14,COX5A (UniProt P20674),0.06
15,CLCN3 (UniProt P51790),0.019
16,C4A (UniProt P0C0L4),-0.044
17,CCAR2 isoform 2 (UniProt Q8N163),-0.176
18,COPS4 (UniProt Q9BT78),-0.023

row,Target,log2 fold change
1,CDK16 isoform 2 (UniProt Q00536),0
2,COPS3 (UniProt Q9UNS2),-0.02
3,C4orf33 (UniProt Q8N1A6),-0.002
4,COPS8 (UniProt Q99627),0.006
5,CDK5RAP3 isoform 4 (UniProt Q96JB5),-0.082
6,CCZ1 (UniProt P86791),-0.057
7,CSTF2 (UniProt P33240),0.007
8,COX6B1 (UniProt P14854),0.019
9,CNDP2 (UniProt Q96KP4),-0.031
10,CPQ (UniProt Q9Y646),0.069
11,CA1 (UniProt P00915),-0.007
12,CNN2 (UniProt Q99439),-0.14
13,CSNK2A2 (UniProt P19784),-0.056
14,CNOT2 (UniProt Q9NZN8),-0.035
15,CRK (UniProt P46108),-0.883 (active)
16,CETN2 (UniProt P41208),0.081
17,CPSF1 (UniProt Q10570),-0.037
18,CSTF3 (UniProt Q12996),-0.021
